Results on 31 compounds are retold here after PubChem BioAssay (EPA / NIEHS).

For assay [1], the target named is Glucocorticoid receptor (Homo sapiens) (UniProt P04150). The experiment in a line: ATG_GR_TRANS: Attagene TRANS-FACTORIAL HepG2 Assay for human Glucocorticoid Receptor (GR) (AID 2282978).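 Note: activators score as hits since higher reporter transcript over DMSO is fitted.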 The settings on record: HepG2 Attagene TRANS GR reporter, mRNA transcription. The procedure, abridged: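 After 24 h incubation with test chemical, transfected HepG2 cells were lysed for RNA; reporter cDNA was amplified, FAM-labelled, HpaI-digested and sized on a capillary analyser. Signal gain relative to DMSO was scored.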

For assay [2], the target named is Bile acid receptor (Homo sapiens) (UniProt Q96RI1). Put plainly: ATG_FXR_TRANS: Attagene TRANS-FACTORIAL HepG2 Assay for Farnesoid X Receptor (FXR) (AID 2282979).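 Note: hits raise reporter mRNA above DMSO so AC50 marks FXR activation.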 Conditions: HepG2 Attagene TRANS FXR-GAL4 reporter transcription. The procedure, abridged:
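HepG2 cells transiently transfected with reporter constructs in which a chimeric FXR-GAL4 protein drives a GAL4-UAS reporter; 24 h compound exposure. Reporter mRNA measured by RT-PCR, FAM labelling, HpaI digestion and capillary electrophoresis; gain-of-signal versus DMSO.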

The target of assay [3] is Oxysterols receptor LXR-alpha (Homo sapiens) (UniProt Q13133). Put plainly: ATG_LXRa_TRANS: Attagene TRANS-FACTORIAL HepG2 Assay for human Liver X Receptor alpha (LXRa) (AID 2282980). Conditions: HepG2 Attagene TRANS reporter, LXRa transactivation. The method, boiled down: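 HepG2 cells were transiently transfected with multiplexed reporter units driven by chimeric LXRa–GAL4 fusion proteins, then dosed for 24 h. Reporter mRNA was quantified by RT-PCR, fluorescent labelling and capillary electrophoresis; gain of signal fitted against DMSO baseline.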

Assay [4] addresses Hepatocyte nuclear factor 4-alpha (Homo sapiens) (UniProt P41235). The experiment in a line: ATG_HNF4a_TRANS: Attagene TRANS-FACTORIAL HepG2 Assay for human Hepatocyte Nuclear Factor 4 alpha (HNF4a) (AID 2282982). The settings on record: HepG2 HNF4a transactivation reporter, mRNA readout. The procedure, abridged:
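HepG2 cells transiently transfected with HNF4a-Gal4 chimera and GAL4-UAS reporter units, dosed for 24 h. Reporter mRNA measured by RT-PCR, fluorescent primer extension and capillary electrophoresis; gain-of-signal fitted relative to DMSO.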

A short description of assay [5]: ATG_M_06_TRANS: Attagene TRANS-FACTORIAL HepG2 Assay for M06 Transcription Factor (Internal Marker) (AID 2282983).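 For AC50: potency for rise in reporter mRNA above DMSO baseline.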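 For outcome: reporter transcript level by RT-PCR then capillary electrophoresis fluorescence.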 The settings on record: HepG2 Attagene TRANS M06 internal marker reporter. The method, boiled down: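 HepG2 cells transiently transfected with multiplexed GAL4-UAS reporter transcription units; after 24 h compound exposure, reporter mRNA measured by RT-PCR, FAM-labelled primer extension, HpaI digestion and capillary electrophoresis. Gain-of-signal fitted versus DMSO baseline; background control readout.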

Assay [6] in a line: ATG_M_32_TRANS: Attagene TRANS-FACTORIAL HepG2 Assay for M32 Transcription Factor (Internal Marker) (AID 2282984). Conditions: HepG2 Attagene TRANS M32 internal marker reporter. The method, boiled down:
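HepG2 cells transiently transfected with GAL4-UAS reporter units, dosed for 24 hours. Reporter mRNA quantified by RT-PCR, 6-FAM labelling, HpaI digestion and capillary electrophoresis; internal-marker signal fitted upward relative to DMSO.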

The target in assay [7] is Nuclear receptor subfamily 4 group A member 2 (Homo sapiens) (UniProt P43354). The experiment in a line: ATG_NURR1_TRANS: Attagene TRANS-FACTORIAL HepG2 Assay for human Nuclear Receptor Related Protein 1 (NURR1) (AID 2282985). The settings on record: HepG2 Attagene TRANS reporter, mRNA readout. The procedure, abridged:
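HepG2 cells transiently transfected with NURR1-Gal4 chimera and GAL4-UAS reporter units; after 24 hr compound exposure, reporter mRNA quantified by RT-PCR and capillary electrophoresis; gain of signal fitted against DMSO.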

The target in assay [8] is Transcriptional activator Myb (Homo sapiens) (UniProt P10242). Put plainly: ATG_Myb_CIS: Attagene CIS-FACTORIAL HepG2 Assay for human Myeloblastosis (Myb) Proto-Oncogene Transcription Factor (AID 2282986; active = hit-call score of the fitted dose curve at least 0.9, where 1 is the maximum; inactive = score below 0.9). The settings on record: HepG2 Attagene CIS-FACTORIAL Myb reporter transcription; actives raise or lower the signal. The procedure, abridged:
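After 24 h of compound dosing, total RNA from transfected HepG2 cells is reverse-transcribed and the reporter sequences amplified, labeled and separated by capillary electrophoresis. Values come from bidirectional fitting against DMSO.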

The target of assay [9] is Nuclear respiratory factor 1 (Homo sapiens) (UniProt Q16656). The experiment in a line: ATG_NRF1_CIS: Attagene CIS-FACTORIAL HepG2 Assay for human Nuclear Respiratory Factor 1 (NRF1) Orphan Gene (AID 2282987; active = hit-call score of the fitted dose curve at least 0.9, where 1 is the maximum; inactive = score below 0.9). Conditions: HepG2 NRF1 cis-element reporter, Attagene multiplex; actives raise or lower the signal. The procedure, abridged: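 Measured: fluorescent reporter-specific RT-PCR products from transfected HepG2 cells, separated by capillary electrophoresis. Exposure lasted 24 h. Analysis used bidirectional curve fitting with DMSO as negative control.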

Assay [10] addresses Oxysterols receptor LXR-beta (Homo sapiens) (UniProt P55055). The experiment in a line: ATG_LXRb_TRANS: Attagene TRANS-FACTORIAL HepG2 Assay for human Liver X Receptor beta (LXRb) (AID 2282981). Conditions: HepG2 Attagene TRANS GAL4-LXRb reporter, mRNA. The procedure, abridged:
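HepG2 cells transiently transfected with GAL4-UAS reporter units for chimeric NR-Gal4 proteins, dosed for 24 h. Reporter transcripts measured by RT-PCR and capillary electrophoresis; gain-of-signal fitting relative to DMSO.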

Records with an inconclusive call do not appear. Active and inactive are the calls of the source. Rule for the calls, unless noted: active = hit-call score of the fitted dose curve at least 0.9, where 1 is the maximum; inconclusive = response in the unintended direction; inactive = score below 0.9.

Sequence of Bile acid receptor (Homo sapiens) (Q96RI1 whole entry, looked up, the tested form may be a part): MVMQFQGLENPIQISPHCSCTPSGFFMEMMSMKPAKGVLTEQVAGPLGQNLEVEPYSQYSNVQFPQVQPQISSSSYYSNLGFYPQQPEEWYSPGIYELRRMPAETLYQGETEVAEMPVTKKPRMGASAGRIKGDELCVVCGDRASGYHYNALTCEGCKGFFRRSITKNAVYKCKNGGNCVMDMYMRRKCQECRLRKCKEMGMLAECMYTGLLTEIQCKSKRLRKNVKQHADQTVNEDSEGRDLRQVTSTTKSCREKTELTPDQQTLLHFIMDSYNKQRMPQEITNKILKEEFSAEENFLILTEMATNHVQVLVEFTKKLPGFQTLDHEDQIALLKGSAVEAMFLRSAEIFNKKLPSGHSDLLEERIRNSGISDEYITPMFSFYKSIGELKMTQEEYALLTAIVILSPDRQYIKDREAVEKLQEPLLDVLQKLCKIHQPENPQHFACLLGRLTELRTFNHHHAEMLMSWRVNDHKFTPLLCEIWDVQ
Sequence of Nuclear respiratory factor 1 (Homo sapiens) (Q16656 whole entry, looked up): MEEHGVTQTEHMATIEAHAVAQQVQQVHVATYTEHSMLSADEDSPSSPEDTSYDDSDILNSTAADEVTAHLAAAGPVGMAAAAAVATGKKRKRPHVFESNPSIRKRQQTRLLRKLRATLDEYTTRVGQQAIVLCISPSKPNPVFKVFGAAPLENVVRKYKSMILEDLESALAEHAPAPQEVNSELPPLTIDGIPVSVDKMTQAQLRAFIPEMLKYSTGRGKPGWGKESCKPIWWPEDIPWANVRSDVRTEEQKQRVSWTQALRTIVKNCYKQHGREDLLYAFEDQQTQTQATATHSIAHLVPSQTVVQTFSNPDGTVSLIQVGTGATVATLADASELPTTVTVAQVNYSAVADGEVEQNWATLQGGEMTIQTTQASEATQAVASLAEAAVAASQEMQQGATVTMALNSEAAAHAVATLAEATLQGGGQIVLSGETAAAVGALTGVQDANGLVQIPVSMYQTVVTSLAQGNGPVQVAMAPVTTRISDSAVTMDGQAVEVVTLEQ
Sequence of Nuclear receptor subfamily 4 group A member 2 (Homo sapiens) (P43354 whole entry, looked up, the tested form may be a part): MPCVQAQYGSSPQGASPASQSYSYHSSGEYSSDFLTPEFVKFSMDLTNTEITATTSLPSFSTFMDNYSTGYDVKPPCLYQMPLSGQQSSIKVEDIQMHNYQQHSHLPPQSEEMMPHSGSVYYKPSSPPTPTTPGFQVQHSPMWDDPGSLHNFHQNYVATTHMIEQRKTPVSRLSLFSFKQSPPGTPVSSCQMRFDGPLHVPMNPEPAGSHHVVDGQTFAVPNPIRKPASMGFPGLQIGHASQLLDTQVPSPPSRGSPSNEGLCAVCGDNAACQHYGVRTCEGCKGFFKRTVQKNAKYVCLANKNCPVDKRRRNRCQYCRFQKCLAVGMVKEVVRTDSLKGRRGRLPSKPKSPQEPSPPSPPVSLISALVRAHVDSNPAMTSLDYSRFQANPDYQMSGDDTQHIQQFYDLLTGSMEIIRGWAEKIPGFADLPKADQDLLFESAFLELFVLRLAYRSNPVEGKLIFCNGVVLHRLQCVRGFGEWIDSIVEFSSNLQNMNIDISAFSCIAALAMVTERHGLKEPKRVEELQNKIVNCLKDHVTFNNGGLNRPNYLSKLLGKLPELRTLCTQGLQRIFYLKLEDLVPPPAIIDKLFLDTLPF
Sequence of Oxysterols receptor LXR-alpha (Homo sapiens) (Q13133 whole entry, looked up, the tested form may be a part): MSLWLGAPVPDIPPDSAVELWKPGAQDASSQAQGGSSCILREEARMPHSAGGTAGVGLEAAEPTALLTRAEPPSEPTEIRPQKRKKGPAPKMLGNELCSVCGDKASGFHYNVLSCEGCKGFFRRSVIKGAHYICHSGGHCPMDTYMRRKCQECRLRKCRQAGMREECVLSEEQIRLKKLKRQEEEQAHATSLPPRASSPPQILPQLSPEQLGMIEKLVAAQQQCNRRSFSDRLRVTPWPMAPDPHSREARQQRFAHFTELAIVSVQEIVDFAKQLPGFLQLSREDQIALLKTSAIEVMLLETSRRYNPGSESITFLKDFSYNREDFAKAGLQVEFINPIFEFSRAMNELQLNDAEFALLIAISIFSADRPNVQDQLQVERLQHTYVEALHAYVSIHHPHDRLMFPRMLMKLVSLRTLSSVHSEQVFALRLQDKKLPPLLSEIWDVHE
Sequence of Transcriptional activator Myb (Homo sapiens) (P10242 whole entry, looked up): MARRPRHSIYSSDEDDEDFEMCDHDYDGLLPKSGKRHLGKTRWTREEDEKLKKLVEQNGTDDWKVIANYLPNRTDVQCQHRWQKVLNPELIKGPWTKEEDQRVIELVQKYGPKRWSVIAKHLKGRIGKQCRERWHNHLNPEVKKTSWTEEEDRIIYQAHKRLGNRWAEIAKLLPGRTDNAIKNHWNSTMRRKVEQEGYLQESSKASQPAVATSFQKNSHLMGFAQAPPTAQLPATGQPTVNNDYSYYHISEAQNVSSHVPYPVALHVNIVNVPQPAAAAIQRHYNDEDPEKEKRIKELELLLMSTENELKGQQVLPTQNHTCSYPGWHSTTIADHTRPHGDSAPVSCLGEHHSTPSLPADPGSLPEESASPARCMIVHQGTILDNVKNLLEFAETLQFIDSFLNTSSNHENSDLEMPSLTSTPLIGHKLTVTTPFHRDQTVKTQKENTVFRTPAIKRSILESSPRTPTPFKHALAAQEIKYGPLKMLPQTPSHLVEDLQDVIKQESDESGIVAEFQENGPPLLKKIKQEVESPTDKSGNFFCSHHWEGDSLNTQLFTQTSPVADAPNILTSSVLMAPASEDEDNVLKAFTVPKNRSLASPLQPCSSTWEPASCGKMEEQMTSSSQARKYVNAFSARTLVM
Sequence of Hepatocyte nuclear factor 4-alpha (Homo sapiens) (P41235 whole entry, looked up, the tested form may be a part): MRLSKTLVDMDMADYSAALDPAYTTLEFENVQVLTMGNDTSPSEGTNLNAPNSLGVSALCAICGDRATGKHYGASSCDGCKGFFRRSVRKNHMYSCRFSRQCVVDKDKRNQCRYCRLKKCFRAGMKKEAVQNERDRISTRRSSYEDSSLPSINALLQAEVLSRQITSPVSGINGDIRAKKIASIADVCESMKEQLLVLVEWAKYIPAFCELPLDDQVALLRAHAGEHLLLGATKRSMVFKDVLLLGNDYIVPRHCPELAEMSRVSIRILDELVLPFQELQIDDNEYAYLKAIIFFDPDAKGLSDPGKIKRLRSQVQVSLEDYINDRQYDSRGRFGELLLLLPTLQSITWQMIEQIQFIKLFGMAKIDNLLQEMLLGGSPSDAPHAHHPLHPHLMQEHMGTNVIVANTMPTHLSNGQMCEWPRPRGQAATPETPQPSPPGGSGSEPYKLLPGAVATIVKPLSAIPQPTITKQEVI
Sequence of Oxysterols receptor LXR-beta (Homo sapiens) (P55055 whole entry, looked up, the tested form may be a part): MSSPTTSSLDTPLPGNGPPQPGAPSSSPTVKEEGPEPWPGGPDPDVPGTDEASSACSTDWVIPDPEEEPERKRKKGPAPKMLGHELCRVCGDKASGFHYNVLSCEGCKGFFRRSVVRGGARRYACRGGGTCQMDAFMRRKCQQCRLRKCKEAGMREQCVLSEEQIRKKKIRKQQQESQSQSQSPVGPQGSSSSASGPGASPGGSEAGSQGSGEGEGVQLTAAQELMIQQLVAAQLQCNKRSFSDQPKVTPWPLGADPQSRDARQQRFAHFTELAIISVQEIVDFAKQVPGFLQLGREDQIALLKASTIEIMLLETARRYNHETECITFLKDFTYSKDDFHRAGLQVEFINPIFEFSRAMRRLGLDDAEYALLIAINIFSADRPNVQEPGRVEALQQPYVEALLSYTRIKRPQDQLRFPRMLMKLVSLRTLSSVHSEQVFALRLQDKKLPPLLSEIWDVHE
Sequence of Glucocorticoid receptor (Homo sapiens) (P04150 whole entry, looked up): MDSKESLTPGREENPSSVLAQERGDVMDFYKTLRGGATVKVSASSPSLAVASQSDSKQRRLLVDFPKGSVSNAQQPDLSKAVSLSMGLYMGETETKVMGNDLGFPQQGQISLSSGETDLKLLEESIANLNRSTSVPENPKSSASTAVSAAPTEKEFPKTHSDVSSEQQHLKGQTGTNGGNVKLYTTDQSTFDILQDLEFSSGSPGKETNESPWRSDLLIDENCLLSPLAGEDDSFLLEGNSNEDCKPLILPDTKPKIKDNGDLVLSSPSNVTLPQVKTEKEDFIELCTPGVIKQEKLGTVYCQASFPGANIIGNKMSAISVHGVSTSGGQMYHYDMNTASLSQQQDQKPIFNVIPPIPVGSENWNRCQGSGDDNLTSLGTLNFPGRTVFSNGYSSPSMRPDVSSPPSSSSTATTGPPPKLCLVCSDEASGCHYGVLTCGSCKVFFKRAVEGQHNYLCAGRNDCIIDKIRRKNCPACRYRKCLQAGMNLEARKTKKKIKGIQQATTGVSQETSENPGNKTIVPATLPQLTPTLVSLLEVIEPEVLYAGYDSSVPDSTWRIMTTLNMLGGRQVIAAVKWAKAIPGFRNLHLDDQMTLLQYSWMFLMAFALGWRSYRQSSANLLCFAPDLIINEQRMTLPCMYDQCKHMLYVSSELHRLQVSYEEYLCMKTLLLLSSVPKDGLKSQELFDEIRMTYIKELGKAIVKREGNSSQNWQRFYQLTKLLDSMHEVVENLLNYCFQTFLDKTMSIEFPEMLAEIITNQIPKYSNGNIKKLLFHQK

In the case of `Cc1cccc(N(C)C(=S)Oc2ccc3ccccc3c2)c1`, the compound was classed as inactive in [1], in assay [2], in assay [3], in assay [4], in [5] and in [6]. Also, the compound was called inactive in assay [8] and in assay [9]. In assay [7], the AC50 is 44.1 µM (active).

Turning to `CCCCCCCCO[C@@H]1O[C@H](CO)[C@@H](O)[C@H](O)[C@H]1O`, the compound was called inactive in assay [1], in [2], in assay [10], in assay [6], in [7] and in [8]. Moreover, the result in assay [9] was inactive.

Consider `CC(C)c1ccc2c(c1)CC[C@H]1[C@](C)(CN)CCC[C@]21C`, for which the compound was called inactive in [1], in assay [2], in assay [3], in assay [10], in assay [4] and in assay [7]. The compound was classed as inactive in [8] and in [9]. For the same compound, the AC50 in [5] is 5.45 µM (active).

On to `COC(F)(F)C(F)(C(F)(F)F)C(F)(F)F`, for which the outcome in assay [1], in [2], in assay [10], in assay [5], in assay [6] and in [8] was inactive. The call in assay [9] was inactive.

Consider `O=C1Nc2ccccc2C1(c1ccc(O)cc1)c1ccc(O)cc1`, for which the compound was classed as inactive in assay [1], in assay [10], in assay [5], in assay [6], in [8] and in assay [9]. Also, the AC50 in assay [2] was 10.5 µM (active).

`O=C1CCCCCCCCCCCCCCCO1`: the outcome in assay [1], in assay [2], in [3], in assay [10], in [5] and in [6] was inactive. For the same compound, the compound was classed as inactive in assay [7], in [8] and in assay [9].

For `C[Si](C)(C)O[Si](O)(O)O`, the compound was called inactive in assay [1], in assay [2], in assay [3], in [5], in [7] and in assay [8]. The result in assay [9] was inactive.

Consider `CC(=O)c1ccc[nH]1`, for which the compound was classed as inactive in [1], in assay [2], in assay [3], in assay [10], in assay [8] and in assay [9].

Turning to `CC1=NN(c2cc(S(=O)(=O)O)ccc2Cl)C(=O)C1N=Nc1ccccc1` (centres undefined), the compound was called inactive in assay [1], in assay [2], in assay [3], in assay [10], in assay [5] and in [6]. Also, the call in assay [8] and in [9] was inactive.

Regarding `O=C1c2cccc(O)c2C(=O)c2c(O)cc(CO)cc21`, the compound was called inactive in assay [1], in [2], in [3], in assay [7], in assay [8] and in [9].

Consider `CCOc1nc(F)cc2nc(S(=O)(=O)Nc3c(Cl)cccc3C(=O)OC)nn12`, for which the outcome in assay [1], in assay [2], in [10], in [4], in assay [8] and in [9] was inactive.

Regarding `COC(=O)C1=C(C)NC(C)=C(C(=O)OCC(C)C)C1c1ccccc1[N+](=O)[O-]` (centres undefined), the call in assay [1], in assay [2], in assay [3], in assay [4], in assay [5] and in assay [6] was inactive. Besides, the call in assay [8] was inactive. Besides, the AC50 in assay [9] was 15.4 µM (active).

For the compound `C=CCOc1c(Br)cc(Br)cc1Br`, the result in assay [1], in assay [2], in assay [10], in [6], in assay [8] and in assay [9] was inactive. In addition, the AC50 in [7] is 43.4 µM (active).

With `C#CC1(O)CC[C@H]2[C@@H]3CCC4=CCCC[C@@H]4[C@H]3CC[C@@]21C` (some centres undefined), the compound was classed as inactive in [1], in assay [2], in assay [4], in assay [6], in [8] and in assay [9]. Also, the AC50 in assay [3] is 1.46 µM (active); in assay [10], 1.81 µM (active).

For the compound `CCOC(=O)c1ccc(N(C)C)cc1`, the compound was called inactive in assay [1], in assay [10], in [4], in assay [6], in assay [7] and in assay [8]. For the same compound, in [9], the compound was classed as inactive.

With `COCCOCCOCCOCCOC`, the compound was called inactive in [1], in assay [10], in assay [4], in [8] and in assay [9].

Consider `CC(=O)Nc1nnc(S(N)(=O)=O)s1`, for which the call in [1], in assay [10], in assay [5], in assay [6], in assay [8] and in assay [9] was inactive.

On to `NC(=O)NNC(N)=O`, for which the outcome in assay [1], in assay [3], in assay [6], in assay [7], in assay [8] and in [9] was inactive.

Consider `O=C1CCCC1`, for which the compound was called inactive in assay [1], in assay [10], in assay [6], in assay [7], in [8] and in assay [9].

On to `CC(C)(C)c1n[nH]c(=O)n(N)c1=O`, for which the outcome in assay [1], in [10], in assay [4], in [8] and in assay [9] was inactive.

Turning to `C=CC(C)(CCC=C(C)C)OC(=O)C(C)C` (centres undefined), the compound was classed as inactive in assay [1], in assay [3], in assay [8] and in assay [9].

`CNC(=S)N(C)C`: the compound was called inactive in [1], in [10], in [4], in [8] and in assay [9].

As to `O=C(Oc1ccccc1)c1ccc2ccccc2c1O`, the compound was classed as inactive in assay [1], in [10], in assay [5], in assay [6], in assay [7] and in [8]. Also, in [9], the compound was called inactive.

In the case of `O=C(O)CCCCCCCCCC(=O)O`, the compound was classed as inactive in assay [1], in assay [10], in assay [5], in [6], in [7] and in assay [8]. The result in [9] was inactive.

Consider `Cc1cc(C)c(C(=O)O)c(C)c1`, for which the outcome in assay [1], in assay [10], in [6], in assay [8] and in assay [9] was inactive.

Consider `CC(C)CCCCCOC(=O)CCS`, for which the result in assay [1], in assay [10], in assay [4], in [6], in assay [8] and in [9] was inactive.

As to `C=C(C)[C@@H]1CCC2=CCC[C@@H](C)[C@]2(C)C1`, the result in [1], in assay [10], in [5], in assay [6], in [7] and in assay [8] was inactive. The compound was called inactive in assay [9].

For `C=CCOCC(O)CCl` (centres undefined), the compound was classed as inactive in [1], in [3], in [4], in assay [5], in [6] and in assay [9].

Turning to `FC(F)(F)C(=NOCC1OCCO1)c1ccc(Cl)cc1`, the result in assay [1], in assay [10], in [5], in [6] and in assay [9] was inactive.

As to `O=C1CCC(=O)N1Cl`, the compound was called inactive in [1], in assay [10], in assay [6], in [7], in assay [8] and in [9].

Take `CC(C)CC(O)Cc1ccccc1` (centres undefined): the compound was classed as inactive in [1], in assay [3], in assay [4], in [5], in assay [6] and in [8]. The compound was classed as inactive in [9].
